Screening results as filed in PubChem.
Sampled rows, rich in hits. Any-hit rate of the full collection: about 1.4%.
AID504770 – growth inhibitors of E. coli YBA685 in a screen for V. cholerae RctB (chromosome II replication) inhibitors | z-score (test concentration not listed) | hit rate 0.27% among 130,000 | E. coli YBA685 rctB-dependent plasmid, OD600 growth, 3 h; hits give low values; in the data active means z-score below about -2, passing the limit was not always enough
MenB inh – Mtb MenB enzyme inhibition | P9WNP5 | MenB enzyme assay, absorbance read-out | inhibition, % (no concentration beside the values) | hit rate 0.43% among 100,000; in the data active means inhibition above about 21%, passing the limit was not always enough
Mtb MbtI inh – MbtI salicylate synthase inhibition | hit rate 0.89% among 100,000 | purified MbtI enzyme, fluorescence intensity read-out | P9WFX0 | inhibition, % (concentration not given with the values); in the data active means inhibition mostly above about 56%, no sharp cut-off; inactive means mostly below about 77%
Target sequence (P9WFX0 whole entry, looked up): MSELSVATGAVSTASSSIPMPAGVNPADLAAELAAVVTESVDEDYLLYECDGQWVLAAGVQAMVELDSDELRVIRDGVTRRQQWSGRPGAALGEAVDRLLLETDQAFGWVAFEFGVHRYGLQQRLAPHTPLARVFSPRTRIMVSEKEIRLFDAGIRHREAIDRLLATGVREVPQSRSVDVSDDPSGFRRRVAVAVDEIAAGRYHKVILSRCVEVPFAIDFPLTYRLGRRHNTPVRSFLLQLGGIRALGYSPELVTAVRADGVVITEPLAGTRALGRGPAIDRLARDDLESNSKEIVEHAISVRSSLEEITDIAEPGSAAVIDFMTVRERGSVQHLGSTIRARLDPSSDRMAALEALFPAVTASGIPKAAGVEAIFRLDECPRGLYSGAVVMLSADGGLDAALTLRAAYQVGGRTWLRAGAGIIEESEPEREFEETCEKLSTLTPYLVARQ
Polio RdRp inh – inhibitors of poliovirus RNA polymerase binding and polymerization; poliovirus polymerase elongation, fluorescence polarization; hits give low values; % elongation, % (compound at 16.7 µg/mL); hit rate 0.66% among 150,000; AID 588519; in the data active means % elongation below about 90%
Large screens that a line does not name were inactive.

c1ccc(CSc2n[nH]c(-c3ccncc3)n2)cc1	none
Cc1nccn1-c1ccc(C(F)(F)F)cc1N	none (no result: MenB inh)
NC(=O)c1c(NC(=O)c2cc(-c3ccc(F)cc3)on2)sc2c1CCCC2	Polio RdRp inh 76 (no result: AID504770, MenB inh, Mtb MbtI inh)
COc1ccccc1NC(=O)CSC(=O)c1ccccc1	Mtb MbtI inh 87 (no result: MenB inh)
C=CCNCc1nc(-c2cccc(C)c2)no1	none
CCOC(=O)C1=C(c2ccccc2)N=c2s/c(=C\c3ccco3)c(=O)n2C1c1cccc(OC)c1 (stereo not drawn)	none
CCC(C)NC(=O)CCC(=O)NNc1nc2ccccc2c2nc(C)nn12 (stereo not drawn)	Polio RdRp inh 36.0 (no result: AID504770, MenB inh, Mtb MbtI inh)
Nc1sc(=S)nc2ccccc12	Mtb MbtI inh 52
CCN(CC)N=Nc1ccc(NC(C)=O)cc1	Mtb MbtI inh 90.1
Nc1ncc(N=Nc2cc(C(=O)O)cc(C(=O)O)c2)s1	Polio RdRp inh 82
COC(=O)c1ccsc1N1C(=O)C=CC1=O	Mtb MbtI inh 94 (no result: Polio RdRp inh)
CCOC(=O)c1ccc(-n2c(N)c(C(=O)NCC3CCCO3)sc2=S)cc1 (stereo not drawn)	Mtb MbtI inh 92
CCOC(=O)c1c(N)sc2ccccc12	none (no result: MenB inh, Mtb MbtI inh, Polio RdRp inh)
O=C(NCc1ccccc1)c1ccco1	none
CC1(C)OC(C)(C)/C(=C/c2c(Cl)cccc2Cl)C1=O	none (no result: Mtb MbtI inh)
CCN(CC)S(=O)(=O)c1ccc(NC(=O)Cc2ccc3c(c2)OCCO3)cc1	none
CC(C#N)Sc1nnc(-c2cccs2)n1CC1CCCO1 (stereo not drawn)	none
CCOC(=O)c1c(-c2ccccc2)csc1NC(=O)c1cc(-c2cccc(Cl)c2)on1	Polio RdRp inh 84.0 (no result: AID504770, MenB inh, Mtb MbtI inh)
CCc1cccc(NC(=O)Nc2cn(C)c(=O)c3ccccc23)c1	Polio RdRp inh 79 (no result: AID504770, MenB inh, Mtb MbtI inh)
O=C(O)c1coc(=O)c(Br)c1	AID504770 -4.7 (no result: MenB inh, Polio RdRp inh)
CC(C)(/C=N/N(Cc1ccccc1)c1ccccc1)CO	none
CCCSc1nc(-c2ccccc2)[nH]c1S(=O)(=O)c1ccc(C)cc1	Polio RdRp inh -16 (no result: AID504770, MenB inh, Mtb MbtI inh)
NC(=S)NCC1CCCO1 (stereo not drawn)	Mtb MbtI inh 89
C=CCN1C(=O)NC(=O)/C(=C\c2ccc(O)c(O)c2)C1=O	none
CCOc1ccc(-c2cnc(N)s2)cc1	Polio RdRp inh 62.0 (no result: Mtb MbtI inh)
Cc1ccc(/C=C/C2=CC(=C(C#N)C#N)CC(C)(C)C2)o1	none
CCCC(C(=O)NC1CCCC1)N(C(=O)Cn1nnc(-c2ccc(C)o2)n1)c1ccccc1 (stereo not drawn)	none
Cc1ccccc1C(=O)Nc1ccc(-c2nc3ccccc3o2)cc1	none
Cc1ccc(Cl)cc1NC(=O)Nc1cn(CC(C)C)c(=O)c2ccccc12	Polio RdRp inh 69 (no result: AID504770, MenB inh, Mtb MbtI inh)
O=c1sn(-c2ccc(F)c(Cl)c2)c(=O)n1C1Cc2ccccc2C1	AID504770 -3.3, Mtb MbtI inh 83
CCc1nn2c(=O)cc(COC(=O)c3ccc4c(c3)OCO4)nc2s1	none (no result: AID504770, MenB inh, Mtb MbtI inh)
CSc1cccc(NC(=O)CSc2ccccn2)c1	none (no result: MenB inh, Mtb MbtI inh, Polio RdRp inh)
O=C(N1CCOCC1)N1CCN(c2ccccc2)CC1	MenB inh 36
CC1CCN(S(=O)(=O)c2ccc3[nH]c(=O)cc(C(=O)NCCCN4CCOCC4)c3c2)CC1	none
COC(=O)c1ccccc1S(=O)(=O)N1CCC(C(=O)NCCN2C(=O)S/C(=C\c3cccnc3)C2=O)CC1	none
O=C(Nc1ccn(Cc2ccccc2F)n1)Nc1ccc(F)cc1F	none
N#C/C(=C\C=C\c1ccco1)C(N)=S	Polio RdRp inh 84
COC(=O)CC1C(=O)NCCN1C(=O)CSc1nc2ccccc2s1 (stereo not drawn)	Mtb MbtI inh 97.2
CCN(CC)CCOC(=O)c1ccc(NC(=O)c2cc3cccc(OC)c3oc2=O)cc1	Polio RdRp inh 90 (no result: AID504770, MenB inh, Mtb MbtI inh)
O=c1cc(CNC2CCCCC2)c2ccccc2[nH]1	MenB inh 30
FC(F)(F)c1cccc(N2CCN(Cc3cccs3)CC2)c1	none
N#CCn1ccn(-c2ccc(F)c(Cl)c2)c(=O)c1=O	none
COC(=O)c1nn(-c2ccc(OC)cc2)c(=O)c2c(N)sc(C)c12	Mtb MbtI inh 77.1, Polio RdRp inh 83.0
O=C(NCc1ccccc1)/C(=C\c1ccccc1)NC(=O)c1ccccc1	none
C=CCn1c(=NC(=O)c2ccc(F)cc2)sc2cc(C(=O)OC)ccc21	none (no result: MenB inh, Mtb MbtI inh, Polio RdRp inh)
CC(C)Cn1cc(NC(=O)NCc2ccccn2)c2ccccc2c1=O	none
COc1ccc(C(=O)OCc2c(C)noc2C)cc1S(=O)(=O)N1CCCc2ccccc21	none
CC1CN(C(C)(C)C)CCC1(O)c1ccccc1 (stereo not drawn)	MenB inh 34.4
COc1ccc(NC(=O)N(CCN(C)C)Cc2cc3cc(OC)ccc3[nH]c2=O)cc1	MenB inh 34
CCOc1ccccc1NC(=O)c1c(NC(=O)C(C)Oc2cccc(Cl)c2)sc2c1CCCCC2 (stereo not drawn)	none (no result: AID504770, MenB inh, Mtb MbtI inh)
CCOC(=O)c1ccc(NC(=O)CCc2c(C)nc3c(-c4ccc(F)cc4)c(C)nn3c2C)cc1	none (no result: AID504770, MenB inh, Mtb MbtI inh)
Cc1ccc(C)c(S(=O)(=O)Nc2cc(Cl)c3oc(=O)sc3c2)c1	Mtb MbtI inh 62.0
Cc1cccc(C)c1Nc1c(-c2ccccc2F)nc2cccc(C)n12	Polio RdRp inh 88.0 (no result: AID504770, MenB inh, Mtb MbtI inh)
CC1CC(NC2=NCCS2)CC(C)(C)C1 (stereo not drawn)	none (no result: MenB inh, Mtb MbtI inh, Polio RdRp inh)
CNC(=O)C1C2C=CC3(O2)C1C(=O)N(C1CC1)C3C(=O)NCc1ccc(OC)cc1 (stereo not drawn)	MenB inh 48
CC1(NS(C)(=O)=O)CC=CC1	MenB inh 28.6
c1ccc(-c2cccc(-c3ccccn3)n2)nc1	none (no result: MenB inh)
Cn1cc(NC(=O)NCc2ccccn2)c2ccccc2c1=O	AID504770 -2
Cc1cc(P(=N)(N2CCOCC2)N2CCOCC2)c(C)n1-c1ccc(I)cc1	none
S=c1nccc(-c2ccccc2)[nH]1	Polio RdRp inh 83
O=C(Nc1ccccc1)C(=S)N1CCOCC1	Polio RdRp inh 82 (no result: Mtb MbtI inh)
O=C(NC1(O)C(=O)c2ccccc2C1=O)c1ccc(C(F)(F)F)cc1	Polio RdRp inh 9.0
CC1=C(C(=O)Nc2ccccc2)C(c2ccco2)C(C#N)=C(SCC(=O)Nc2ccccc2)N1 (stereo not drawn)	MenB inh 39
NC(=O)C1CCN(Cc2ccccc2)CC1	none
CCC(=O)Nc1nc(-c2ccc(Cl)c(Cl)c2)nc2c1c(=O)oc1ccccc12	none (no result: MenB inh, Mtb MbtI inh, Polio RdRp inh)
S=C(NCCc1ccccc1)NNc1nc2ccccc2o1	Polio RdRp inh 37
O=C(CCn1nc(-c2ccc(Cl)cc2)ccc1=O)NCCN1CCN(c2cccc(Cl)c2)CC1	none
Cc1[nH]n(-c2nc3ccccc3s2)c(=O)c1C1OC(=O)c2ccccc21 (stereo not drawn)	Mtb MbtI inh 95
O=C(NC1CC1)c1cnn(-c2ccc(Cl)cc2)c1C(F)(F)F	none (no result: MenB inh, Mtb MbtI inh, Polio RdRp inh)
COc1cccc(NC(=O)Nc2cn(C)c(=O)c3ccccc23)c1	Polio RdRp inh 85
C=CCSc1nnc2c(n1)OC(c1cc3c(cc1Br)OCO3)N(C(C)=O)c1ccccc1-2 (stereo not drawn)	none
CC1CCN(C(=O)c2ccc(C(C)(C)C)cc2)CC1	none (no result: Mtb MbtI inh)
O=C(C(Cc1ccccc1)n1cccc1)N1CCCC1 (stereo not drawn)	none
O=C(Nc1ccc(-c2nc3cc(Cl)ccc3o2)cc1)c1cc2ccccc2o1	Polio RdRp inh 49 (no result: AID504770, MenB inh, Mtb MbtI inh)
CCN(C(=O)NC1(C(F)(F)F)Oc2ccc(Cl)cc2O1)C1CCCCC1 (stereo not drawn)	Mtb MbtI inh 71
O=C1OC2C(C(=O)O)Sc3c(sc(=O)n3-c3ccccc3)C2c2cc(Br)ccc21 (stereo not drawn)	MenB inh 39.3
FC(F)Oc1ccc(NC(=S)NNc2nc3ccccc3[nH]2)cc1	Polio RdRp inh 44
Cc1cc2nc(-c3ccc(NC(=O)c4ccccc4F)cc3)oc2cc1C	Polio RdRp inh 24 (no result: AID504770, MenB inh, Mtb MbtI inh)
Nc1nnc(CCCn2c(=O)oc3ccccc32)s1	Polio RdRp inh 86 (no result: Mtb MbtI inh)
CC(C)(C)Nc1n[nH]c(=S)s1	Mtb MbtI inh 73, Polio RdRp inh 76
Nc1ncc(N=Nc2cc(C(=O)O)ccc2Cl)s1	none
O=C(Nc1ccccc1Cc1ccccc1)c1cc2c(nc3sccn32)s1	none
[O-][n+]1onc(-c2ccccc2)c1-c1ccccc1	none
S=C(Cc1ccc2c(c1)OCCO2)N1CCOCC1	Mtb MbtI inh 92, Polio RdRp inh 83
